Experimental data: PubChem BioAssay AID651551 (Sanford-Burnham Center for Chemical Genomics, 2012)

target: PEG-3 (UniProt Q6IN02); experiment: GAPDH versus PEG-3 reporter suppression – cell-based, luminescence, counter-screen for PEG-3 promoter inhibitor project, SAR follow-up (AID 651551); settings: HeLa PEG-Prom / GAPDH luciferase reporter, 6 or 24 h, run 3, 6 h; at 99 µM (top of the series)

Compound	inhibition % (higher = more inhibition) [%]
COc1ccc(-n2nc(C(=O)NCC(=O)Nc3cccc(OC)c3)c3ccccc3c2=O)cc1	-17.6
COc1ccc(-n2nc(C(=O)NCC(=O)Nc3cc(OC)c(OC)c(OC)c3)c3ccccc3c2=O)cc1OC	9.38
Cc1cc(NC(=O)c2ccccc2)n(-c2nc3ccccc3[nH]2)n1	76.2
CCCn1nc(C(=O)Nc2nc(-c3ccccn3)cs2)c2ccccc2c1=O	34.4
CCn1nc(C(=O)Nc2nc(-c3ccccn3)cs2)c2ccccc2c1=O	39.7
Cc1nc(NC(=O)c2ccccc2)sc1-c1csc(Nc2ccccc2Cl)n1	19.9
O=C(Nc1nccs1)c1nn(-c2ccccc2)c(=O)c2ccccc12	29.3
COc1ccccc1Nc1nc(-c2sc(NC(=O)c3ccco3)nc2C)cs1	15.2
COCCCNC(=O)c1ccc(Cn2c(=O)c3ccccc3n(Cc3ccccc3C#N)c2=O)cc1	12.9
O=C(Nc1nc2ccccc2s1)c1nn(-c2ccccc2)c(=O)c2ccccc12	-12.9
O=C(Nc1nc(-c2ccccc2)cs1)c1nn(-c2ccccc2)c(=O)c2ccccc12	11.7
Cc1cc(NC(=O)c2ccccc2)n(-c2nc3ccccc3n2C)n1	40.4
COc1ccc(-n2nc(C(=O)NCC(=O)Nc3ccc(OC)c(OC)c3)c3ccccc3c2=O)cc1	27
Cc1cc(NC(=O)c2ccccc2C(F)(F)F)n(-c2nc3ccccc3[nH]2)n1	83.9
CCn1cc(C(=O)NCc2ccco2)c(=O)c2cc(S(=O)(=O)N3CCCC3)ccc21	15.2
Cc1cc(NC(=O)c2ccccc2C)n(-c2nc3ccccc3[nH]2)n1	53.8
Cc1nc(NC(=O)c2ccccc2)sc1-c1csc(Nc2cccc(Cl)c2C)n1	49.3
Cc1ccc(Cl)cc1Nc1nc(-c2sc(NC(=O)c3ccco3)nc2C)cs1	50.8
COc1ccc(Cl)cc1Nc1nc(-c2sc(NC(=O)c3ccccc3)nc2C)cs1	64.3
Cc1cc(NC(=O)c2cccc(C)c2C)n(-c2nc3ccccc3[nH]2)n1	61.3
Cc1nc(NC(=O)c2ccccc2)sc1-c1csc(Nc2ccccc2)n1	27
CCCn1nc(C(=O)Nc2nc3ccccc3s2)c2ccccc2c1=O	36.4
CCCn1nc(C(=O)Nc2nc(-c3ccncc3)cs2)c2ccccc2c1=O	24.5
